PubChem BioAssay (NCI)
“And” between values parts separate entries of the source, which are not always exact repeats. Equal values may be shown once. This is part of a sample that, as a whole, favours compounds with a hit. Of some 83,000 tested, about 20% had one in any assay.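 Each cell line was grown in a 96-well plate and treated with one concentration of compound for 48 hours. Values below 10 were considered active.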 A number with no mark means an inactive call. The source made the active and inactive calls.

Tests used:
Experiment in all cases: NCI-60 one-dose screen, 48 h (100 = growth as untreated, 0 = no growth, -100 = all killed)
Settings in all cases: 10 µM unless noted
NCI-H23 lung = tested on: NCI-H23 lung
NCI-H226 lung = tested on: NCI-H226 lung
NCI-H322M lung = tested on: NCI-H322M lung
HOP-62 NSCLC = tested on: HOP-62 NSCLC
NCI-H460 lung = tested on: NCI-H460 lung
HOP-92 NSCLC = tested on: HOP-92 NSCLC
NCI-H522 lung = tested on: NCI-H522 lung
A549/ATCC NSCLC = tested on: A549/ATCC NSCLC
786-0 renal = tested on: 786-0 renal
COLO 205 colon = tested on: COLO 205 colon
DU-145 prostate = tested on: DU-145 prostate
K-562 leukemia = tested on: K-562 leukemia
MALME-3M melanoma = tested on: MALME-3M melanoma
MDA-MB-231 breast = tested on: MDA-MB-231 breast
RXF 393 renal = tested on: RXF 393 renal
SF-268 CNS = tested on: SF-268 CNS
SF-295 CNS = tested on: SF-295 CNS
SF-539 CNS = tested on: SF-539 CNS
UACC-257 melanoma = tested on: UACC-257 melanoma
M14 melanoma = tested on: M14 melanoma

Row | Compound | growth (NCI-H23 lung) | growth (NCI-H226 lung) | growth (NCI-H322M lung) | growth (HOP-62 NSCLC) | growth (NCI-H460 lung) | growth (HOP-92 NSCLC) | growth (NCI-H522 lung) | growth (A549/ATCC NSCLC) | growth (786-0 renal) | growth (COLO 205 colon) | growth (DU-145 prostate) | growth (K-562 leukemia) | growth (MALME-3M melanoma) | growth (MDA-MB-231 breast) | growth (RXF 393 renal) | growth (SF-268 CNS) | growth (SF-295 CNS) | growth (SF-539 CNS) | growth (UACC-257 melanoma) | growth (M14 melanoma)
1 | COc1ccc(/C=C/C(=O)c2ccc(OC)c(S(N)(=O)=O)c2)c(C(F)(F)F)c1 | -78.3% (active) | -40.9% (active) | -2.93% (active) | -5.21% (active) | 4.78% (active) | 6.4% (active) | 9.43% (active) | 10.6% | -82% (active) | 4.9% (active) | 16.4% | 7% (active) | 17.8% | 5.46% (active) | 16.4% | 15.5% | 37.5% | -84.9% (active) | 62.3% | -48.5% (active)
2 | O=C1Nc2cc(-c3ccc(NS(=O)(=O)c4ccc([N+](=O)[O-])cc4)cc3)ccc2/C1=C/c1ccc[nH]1 | 3.29% (active) | -12.3% (active) | 62.2% | 0.132% (active) | 3.96% (active) | -29.9% (active) | -5.99% (active) | -31.9% (active) | -8.24% (active) | -31.8% (active) | -44.9% (active) | 12.6% | -0.842% (active) | 12.3% | -44.3% (active) | 46.6% | -32.7% (active) | -54.4% (active) | 4.04% (active) | -13.9% (active)
3 | Fc1ccccc1CNc1nc(SCCN2CCOCC2)nc2c1cnn2CC(Cl)c1ccc(Br)cc1 (stereo not given) | 45.1% | 31.8% | 75.2% | 40% | 17% | 26% | 58.1% | 27.7% | 8.8% (active) | -9.47% (active) | 60.5% | 3.13% (active) | -15.7% (active) | 12.6% | -13.9% (active) | 41.4% | -3.31% (active) | -3.45% (active) | 8.02% (active) | 29%
4 | COc1ccc(C(=O)NNC(=O)CSc2nc3sc4c(c3c(=O)n2-c2ccc(Cl)cc2)CCCC4)cc1 | 63.2% | 33.1% | 73.5% | 18.7% | 87.2% | 60.8% | 59% | 86.7% | 102% | 118% | 89% | 56.7% | 60.3% | 44% | 82.2% | 84.3% | 94.7% | -55.2% (active) | 100% | 77.4%
5 | NCCCCn1c(SCCc2c[nH]c3ccccc23)nnc1-c1ccc2ccccc2n1 | 11.4% | 55.2% | 18.1% | -49.7% (active) | -76.9% (active) | -8.52% (active) | -73.1% (active) | 8.17% (active) | -92.3% (active) | -66.6% (active) | 42.8% | -35.4% (active) | -99.4% (active) | -83.7% (active) | -38.3% (active) | 42.4% | -83.4% (active) | -99% (active) | -89.8% (active) | -90.1% (active)
6 | N#CC1=C(c2cccs2)Nc2c(c(-c3ccccc3)nn2-c2ccccc2)C12C(=O)Nc1ccccc12 (stereo not given) | 13.6% | 12.8% | 80.1% | -20% (active) | 5.58% (active) | -13.1% (active) | 5.69% (active) | 5.42% (active) | 1.25% (active) | 55.9% | 33.5% | 9.66% (active) | 26.9% | 34.2% | -13.4% (active) | 54.3% | 40.3% | -45.2% (active) | 88% | 14.6%
7 | N#C/C(=C/c1ccc(Cl)cc1)c1nnc(NC(=O)c2ccc(-n3c(=O)[nH]c4ccccc4c3=O)cc2)s1 | 28.6% | 2.1% (active) | 59.5% | 26.6% | 10.1% | 39.3% | 46.4% | 69.8% | 48.1% | 68.1% | 85.1% | 99% | 68.2% | -5.08% (active) | 20.1% | 73.2% | 96.3% | 24.1% | 102% | 78.8%
8 | O=C(CSc1nnc(-c2ccc(-c3nc4ccc(Cl)cc4[nH]3)cc2)o1)Nc1ccc(Cl)cc1 | -11.9% (active) | -38.2% (active) | 32.9% | -13.6% (active) | -75.8% (active) | 14.7% | -1.21% (active) | -36.2% (active) | -39.5% (active) | 45.3% | 6.16% (active) | 11.2% | -23.8% (active) | -51.5% (active) | -49% (active) | 8.68% (active) | 27.6% | -95.3% (active) | 3.38% (active) | 1.01% (active)
9 | Cc1ccc(C2CC(c3ccc(NC(=S)Nc4ccccc4)cc3)=NN2c2ccc(S(N)(=O)=O)cc2)cc1 (stereo not given) | 23.6% | -7.72% (active) | 45.6% | 34.6% | -11.1% (active) | 7.59% (active) | 15.8% | 15.1% | 18.6% | -3.89% (active) | 19.7% | 22.7% | -0.146% (active) | 15.2% | -16.1% (active) | 15.6% | 8.39% (active) | 10.3% | 36.6% | 19%
10 | CNS(=O)(=O)N1CCc2c(Br)c3c(c(OC)c2C1CCc1ccccc1)OCO3 (stereo not given) | -19.5% (active) | -70.3% (active) | 4.7% (active) | -18.6% (active) | -67.7% (active) | -54.3% (active) | -12.3% (active) | 16.6% | -44.9% (active) | -51.3% (active) | 12.1% | 13.1% | -65% (active) | -62.8% (active) | -59.7% (active) | -12% (active) | -75.3% (active) | -86.5% (active) | -24.5% (active) | -9.58% (active)
11 | O=C(c1ccc(Cl)cc1)C1[C@H](c2ccccc2Cl)[C@@H](c2ccccc2)NC12C(=O)Nc1ccc(Br)cc12 (stereo not given in full) | -80.5% (active) | -89.1% (active) | -47.3% (active) | -88% (active) | -78.8% (active) | -84.3% (active) | -73.4% (active) | -41.7% (active) | -67% (active) | -83.3% (active) | -34.7% (active) | -43.2% (active) | -64.2% (active) | -95.4% (active) | -93.5% (active) | -45.1% (active) | -88.1% (active) | -85.2% (active) | -30.7% (active) | -88.5% (active)
12 | COc1cc(CNC(=O)C[C@H](C)CCC=C(C)C)ccc1OCc1cn(-c2ccc(Br)cc2)nn1 | 60.1% | 70.2% | 99.6% | 65.1% | 74.2% | 45.9% | 41.6% | 78.6% | 68.7% | 113% | 92.7% | 66.3% | 85.4% | 80.6% | 61.8% | 71.7% | 63.2% | 51.2% | 86.3% | 97.2%
13 | NNc1ncnc2sc3c(c12)CCN(Cc1ccccc1)C3 | 73.2% | 38.9% | 40.9% | 58% | 37.3% | 77.7% | 2.62% (active) | 75.1% | 59.1% | 16.6% | 61.7% | 19% | 70.4% | 40.8% | 69.3% | 43.8% | 45.2% | 52.8% | 47% | 62.9%
14 | O=C(Cn1c(/C=C/c2ccc([N+](=O)[O-])cc2)nc2ccccc2c1=O)Nc1ccccc1 | 54.9% | -0.971% (active) | 67.2% | 49% | 52.5% | 52.1% | 79.5% | 75.7% | 47.2% | 67.2% | 78.6% | 79.6% | 85% | 46.7% | 27.4% | 58.9% | 72.2% | 21.1% | 101% | 81.2%
15 | COc1cc(C=O)ccc1Oc1nc(Nc2ccc(F)cc2)nc(N(C)C)n1 | 59.8% and 65.8% | 75.4% and 81.6% | 96.5% and 78.9% | 90% and 85.7% | 80.2% and 52.3% | 87.3% and 65.7% | 88.6% and 82.1% | 95.1% and 91% | 78.4% and 52% | 110% and 103% | 90% and 72.7% | 55.6% and 35.2% | 75.8% and 82.1% | 90.1% and 76.2% | 91.9% and 64.9% | 73.2% and 66.9% | 65.5% and 82.7% | 92.9% and 42.8% | 57.7% and 102% | 93.4% and 65.3%
